Measured values published in ChEMBL document CHEMBL4513216, “Probing the Open Global Health Chemical Diversity Library for Multistage-Active Starting Points for Next-Generation Antimalarials” (ACS Infect Dis, 2020).
Hit rate of the full screen: of about 65,000 compounds, about 2,100 (3.2%) showed an effect of 50% or more. The median lay at about -52%. What follows is part of a selection rich in strong results, with near analogues and random picks from the rest.

Tested on: Plasmodium falciparum
Assay: Screen against P. falciparum Asexual Blood Stage (ABS), at 5uM
Type: functional, Dd2
Settings: tested at 5 uM

Compared with `Cn1cc(CNC2CCC(O)CC2)c(-c2cc3ccccc3o2)n1` (stereo not given), `Cn1cc(C2CCCN2CCCn2c(=O)oc3ccccc32)cn1` (stereo not given) is higher in INHIBITION: -29% for the first, 8.65% for the second.

Compared with `CC(C)NC(=O)Nc1ccc(CNCc2ccc(OC(F)F)cc2)cc1`, `O=C(Nc1ccncc1)NC1CCN(c2ccccc2OC(F)F)C1` (stereo not given) is higher in INHIBITION: -97.1% for the first, 64.4% for the second.

Going from `CC(C)c1nc(C2CCCN2Cc2ccncc2Cl)no1` (stereo not given) to `Cc1nc(C2CCCN2CCCn2c(=O)oc3ccccc32)no1` (stereo not given), the INHIBITION rises from -53.3% to -44.1%.

Going from `COCCN1C[C@@H]2CC[C@H]1CN(C(=O)c1ccc(Cl)cc1)C2` to `CCCN1C[C@@H]2CC[C@H]1CN(Cc1ccc(-n3cccn3)cc1)C2`, the INHIBITION rises from -61.5% to 30.8%.

Going from `COc1ccc(-n2cccn2)cc1S(=O)(=O)N1C[C@H](C2CC2)[C@@H](N)C1` to `Cc1ccc(-n2cccn2)cc1S(=O)(=O)N1C[C@H](C2CC2)[C@@H](N)C1`, the INHIBITION falls from 58.9% to 41.6%.

Compared with `N[C@H]1CN(S(=O)(=O)c2cccnc2)C[C@@H]1C1CC1`, `Cc1ccc(-n2cccn2)cc1S(=O)(=O)N1C[C@H]2CC[C@@H](C1)N(C)C2` is higher in INHIBITION: -59.9% for the first, 63.6% for the second.

First: CCCN1C[C@@H]2CC[C@H]1CN(Cc1cccc(-n3cccn3)c1)C2
Second: O=C(c1cccc(Cn2ccnc2)c1)N1CCCC(n2cccn2)C1 (stereo not given)
The INHIBITION of the first is lower: 46.5% for the first, 61.4% for the second.

Going from `CN(C)Cc1cnc(C2CCN(C(=O)c3ccc(F)cc3)C2)[nH]1` (stereo not given) to `NC(=O)C1CCN(C(=O)c2ccc(OCc3cscn3)cc2)CC1`, the INHIBITION rises from -144% to -12.2%.

Going from `CCOc1cc(C)nc(N2CCN(C(=O)C(C)NC(C)=O)CC2)n1` (stereo not given) to `CCc1cnc(C)nc1NCCN1CCOCC1`, the INHIBITION rises from -92.3% to -11.8%.

Going from `Cc1ccc(N2CCCC(NCc3c(C)noc3C)C2)nn1` (stereo not given) to `COc1ccccc1N1CCC(NCc2c(C)noc2C)C1` (stereo not given), the INHIBITION rises from -2.57% to 28.4%.

Going from `Cc1noc(C)c1CNC1CCN(c2ccccc2OC(F)F)C1` (stereo not given) to `O=C(Nc1ccccn1)NC1CCN(c2ccccc2OC(F)F)C1` (stereo not given), the INHIBITION falls from 63.7% to 8.94%.

First: O=C(Nc1cccnc1)NC1CCN(c2ccccc2OC(F)F)C1 (stereo not given)
Second: COC(=O)c1cccn1C1CCN(Cc2ccccc2)CC1
The INHIBITION of the first is higher: 16% for the first, -122% for the second.

Compared with `CCCOc1c(Cl)cc(C(=O)N2CCOC23CCN(C)CC3)cc1Cl`, `COc1cccc2c1OCC(Cc1cc(C(=O)N3CCCC3)ccn1)C2` (stereo not given) is lower in INHIBITION: -5.1% for the first, -9.28% for the second.

Compared with `CSCc1cc(F)ccc1CNC(=O)N1CCCC(CO)C1` (stereo not given), `Cn1ccnc1CCNC(=O)C1CCCN(Cc2cccc(F)c2)C1` (stereo not given) is higher in INHIBITION: -126% for the first, 59.3% for the second.

Going from `OC(c1ccccc1)C1CCN(Cc2csc(-c3ncccn3)n2)CC1` (stereo not given) to `Nc1cc(N2CCC(c3cc(Cc4ccccc4)n[nH]3)CC2)ccn1`, the INHIBITION rises from -49.1% to 11.1%.

First: CCC1=N[C@@]2(CC[C@@H]3CN(C(=O)NCc4ccccc4C)C[C@@H]32)C(=O)N1
Second: Cc1cccc(Nc2cc(C3CCCN(CC(N)=O)C3)ccn2)n1 (stereo not given)
The INHIBITION of the first is lower: -16% for the first, -10.4% for the second.

Going from `c1cnn(CC2CCCN2c2ncnc3ccsc23)c1` (stereo not given) to `c1cnn(CC2CN(Cc3csc(C4CCCCC4)n3)CCO2)c1` (stereo not given), the INHIBITION rises from -122% to -70%.

First: CCc1cnc(N)nc1NCCN1CCCCC1
Second: CCc1cnc(C)nc1NCCN1CCCCCC1
The INHIBITION of the first is higher: 51.1% for the first, 44.7% for the second.

First: CCc1cnc(N)nc1NCCCn1nc(C)nc1C
Second: CCc1cnc(N)nc1NCCn1cc(Cl)cn1
The INHIBITION of the first is lower: -44.2% for the first, 55.4% for the second.

Compared with `CCc1cnc(N)nc1NCCc1ccc(OC)cc1OC`, `COc1ccc([C@@H]2CN(Cc3cccnc3N)C[C@H]2NC(C)=O)cc1` is lower in INHIBITION: -6.25% for the first, -59.7% for the second.

Going from `Cc1ccc(CN2CCC3(CC2)CN(c2ccccc2)C(=O)CO3)o1` to `CN1CC2(CCC1=O)CCN(CC[C@@H](O)c1ccccc1)CC2`, the INHIBITION rises from -69% to -14%.

First: CNc1ncc(CN(C)C(=O)CCc2[nH]nc3c2CCCC3)cn1
Second: CCCN(C(=O)c1cnccn1)c1nc2c(s1)CCc1c-2cnn1C
The INHIBITION of the first is lower: -74.2% for the first, -28.8% for the second.

Going from `CCS(=O)(=O)N1CCc2ccc(NC(=O)Nc3cccc(F)c3)cc21` to `Cn1cc(CNC(=O)C2CCCN(Cc3cccc(F)c3)C2)cn1` (stereo not given), the INHIBITION falls from -51.9% to -59.1%.

Going from `CC(C)(C)NC(=O)c1ccn(COc2ccccc2Cl)n1` to `CC(C)(C)n1ncc(NCc2ccccc2)c(Cl)c1=O`, the INHIBITION falls from -35.7% to -43.4%.

Going from `CC(C)(C)n1nnnc1CN(Cc1ccccc1)Cc1ccc(Cl)cc1` to `CC(C)(C)n1nnnc1CN(CCc1ccccc1)Cc1ccccc1`, the INHIBITION falls from 67.5% to 20.2%.

Going from `COc1ncccc1CNC(=O)c1ccco1` to `CN1CCC(CCc2ccnc(NC(=O)c3ccccn3)c2)CC1`, the INHIBITION falls from -16.5% to -102%.

Going from `Cn1c(CN2CCCCCC2)cc(=O)c(O)c1CN1CCCC1` to `Cn1c(CN2CCOCC2)cc(=O)c(O)c1CN1CCCCC1`, the INHIBITION falls from 60.2% to -211%.

First: Cn1c(CN2CCOCC2)cc(=O)c(O)c1CN1CCCC1
Second: Cn1cccc1C(=O)N1CCn2cc(CN3CCCC3)nc2C1
The INHIBITION of the first is lower: -205% for the first, -26.2% for the second.

First: c1ccc(C2Cn3ccnc3CN2Cc2ncc[nH]2)cc1 (stereo not given)
Second: CN(C)[C@@H]1CN(Cc2ccccn2)C[C@H]1c1cn(C)c2ccccc12
The INHIBITION of the first is lower: -116% for the first, 52.6% for the second.

First: Cc1cnn(C2CCCN(C(=O)c3cccc(Cn4ccnc4)c3)C2)c1 (stereo not given)
Second: O=C(c1cccc(Cn2ccnc2)c1)N1CCCC(n2ccnc2)C1 (stereo not given)
The INHIBITION of the first is lower: -112% for the first, -59.1% for the second.

Going from `CCN(CC)c1ccc2ccc(C(=O)N3CCCCO3)cn12` to `Cc1ccc2c(ccn2CC(=O)NC[C@@H]2CCCN3CCCC[C@H]23)c1`, the INHIBITION rises from 44.7% to 49%.

Compared with `CC(C)c1nnc2n1CCN(Cc1ccc3c(c1)OCCO3)C2`, `CCc1nnc2n1CCN(Cc1ccc3c(c1)OCCO3)C2` is higher in INHIBITION: -93.4% for the first, -83% for the second.

First: c1ccc(-c2nnc3n2CCN(Cc2ccc4c(c2)OCCO4)C3)cc1
Second: CN(Cc1ccccc1)CC1CC2(CO1)CN(Cc1cnn(C)c1)C2 (stereo not given)
The INHIBITION of the first is higher: 58.5% for the first, 52.1% for the second.

Compared with `CC1CCC(NCCNC(=O)c2cccs2)CC1` (stereo not given), `O=C(NCCNC1CCCC1)c1cccs1` is lower in INHIBITION: 63.7% for the first, -54.1% for the second.

Compared with `O=C(NCCNC1CCCCC1)c1cccs1`, `O=C(Cn1ccc2ccccc21)NC[C@@H]1CCCN2CCCC[C@H]12` is higher in INHIBITION: -44.7% for the first, -14.5% for the second.

Going from `CCC(CC)C(=O)Nc1ccc2oc(=O)n(CCN(C)C)c2c1` to `O=c1oc2ccccc2n1CCCN1CCCC1c1ccc(O)cc1` (stereo not given), the INHIBITION rises from 25.5% to 54.1%.

First: CN(Cc1ccccc1)CC1CC2(CO1)CN(c1nncs1)C2 (stereo not given)
Second: CN(Cc1ccccc1)CC1CC2(CO1)CN(Cc1nccs1)C2 (stereo not given)
The INHIBITION of the first is lower: -0.698% for the first, 6.81% for the second.

First: CNC(=O)Cc1ccccc1NC(=O)N[C@H]1c2ccccc2C[C@H]1O
Second: COCCN(C/C=C/c1ccccc1)Cc1ccccn1
The INHIBITION of the first is lower: -69.7% for the first, 23.1% for the second.

First: COc1ccc(CCC2CCCCN2)cc1OC (stereo not given)
Second: Oc1cc(CCC2CCCCN2)cc(-c2ccncc2)c1 (stereo not given)
The INHIBITION of the first is lower: -112% for the first, 67.5% for the second.

Compared with `Nc1ccc(-c2cc(O)cc(CCC3CCCCN3)c2)cn1` (stereo not given), `Oc1cc(CCC2CCCCN2)cc(-c2cccnc2)c1` (stereo not given) is higher in INHIBITION: -92.8% for the first, 69% for the second.

Going from `O=c1cc(-c2cc(O)cc(CCC3CCCCN3)c2)cc[nH]1` (stereo not given) to `O=c1[nH]ccc2cc(-c3cc(O)cc(CCC4CCCCN4)c3)ccc12` (stereo not given), the INHIBITION falls from 0.568% to -57.5%.

Compared with `Cc1nc2c(c(NCCCN3CCOCC3)n1)CCN(C)C2`, `Cc1ccc2c(ccn2CCC(=O)NC[C@@H]2CCCN3CCCC[C@H]23)c1` is higher in INHIBITION: -73.4% for the first, 52% for the second.

Going from `Cn1cnnc1CNC(=O)C1CCCN(Cc2cccc(F)c2)C1` (stereo not given) to `O=C(c1cccc(Cl)c1)N1CCCn2c(CN3CCCCC3)nnc2C1`, the INHIBITION rises from -141% to 10.2%.

Going from `CCCN(C(=O)c1ccncc1)c1nc2c(s1)CCc1c-2cnn1C` to `CCCN(C(=O)c1ccccn1)c1nc2c(s1)CCc1c-2cnn1C`, the INHIBITION falls from 55.6% to 38.1%.

Compared with `OC1CCN(Cc2c(C3CCCNC3)[nH]c3ncccc23)CC1` (stereo not given), `O=C(Cn1ccc2cc(Br)ccc21)NC[C@@H]1CCCN2CCCC[C@H]12` is higher in INHIBITION: -65.3% for the first, -14% for the second.

Compared with `COc1ccc2c(ccn2CC(=O)NC[C@@H]2CCCN3CCCC[C@H]23)c1`, `O=C(CCn1ccc2cc(Br)ccc21)NC[C@@H]1CCCN2CCCC[C@H]12` is higher in INHIBITION: -57.3% for the first, 67.1% for the second.

Going from `CN(Cc1ccco1)[C@@H]1CN(Cc2ccccn2)C[C@@H]2CCCO[C@@H]21` to `Cc1cc(C)n(C2CN(Cc3ccccn3)C2)n1`, the INHIBITION falls from 31.5% to -90.2%.

Compared with `COc1ccc([C@@H]2CN(Cc3cccnc3N)C[C@H]2N(C)C)cc1`, `COc1ccc([C@@H]2CN(Cc3ccncc3)C[C@H]2N(C)C)cc1` is lower in INHIBITION: 53.9% for the first, -36.3% for the second.

First: COCCN(C/C=C/c1ccccc1)Cc1nccs1
Second: CCc1ccc(CN(C/C=C/c2ccccc2)CCOC)nc1
The INHIBITION of the first is lower: -7.08% for the first, 54.8% for the second.

First: Cn1ccnc1-c1nc2cc(S(=O)(=O)N3CCCC3)ccc2n1C
Second: Cc1nc[nH]c1-c1nccn1CCN1CCOC1=O
The INHIBITION of the first is higher: -13.2% for the first, -38.9% for the second.

Going from `Nc1cc2c(nn1)CCN(C(=O)CCC1CCCCC1)C2` to `CCn1cc(CNC(=O)CCn2ncc3c(Cl)cccc32)cn1`, the INHIBITION rises from -69.7% to -21.7%.

Going from `Cc1ccc(CN(CCCn2ccnc2)Cc2c[nH]cn2)s1` to `CN(C)c1ccc(CN(CCCn2ccnc2)Cc2c[nH]cn2)cc1`, the INHIBITION rises from 21.2% to 79.8%.

First: c1cc(CN(CCCn2ccnc2)Cc2ccoc2)ccn1
Second: CCn1cc(CNc2ccc3nccnc3c2)cn1
The INHIBITION of the first is lower: -27% for the first, -14.1% for the second.

First: Cn1ccnc1CNCCNc1ncc(Cl)cc1Cl
Second: Cn1cc(CNCCNc2ncc(Cl)cc2Cl)cn1
The INHIBITION of the first is lower: 41.8% for the first, 54% for the second.

Going from `Cn1cc(CCNCc2cc(Cl)c3c(c2)OCCO3)cn1` to `CCn1cc(CNCCNc2ncc(Cl)cc2Cl)cn1`, the INHIBITION rises from -26.6% to 66.6%.
